In the antibiotic and cytotoxicity screens of Wong et al. (2023) one finds cytotoxicity call data, which are given here for 68 compounds.

Hit rate of the full screen: of about 39,000 compounds, about 3,300 (8.5%) were called active. For the sample, actives were picked, then their nearest neighbours and some compounds at random.

The subject of this experiment is HepG2. The experiment can be described thus: cytotoxicity call (relative viability < 0.9). Particulars: 10 µM.
For `C[C@H](CO)N1C[C@H](C)[C@H](CN(C)CC2CCCCC2)Oc2c(NC(=O)c3cnccn3)cccc2C1=O`, the cytotoxicity call was “inactive”.
The same measure for `CO[C@@H]1CN(C)C(=O)c2ccc(NS(=O)(=O)c3cn(C)cn3)cc2OC[C@H](C)N(CCC(F)(F)F)C[C@@H]1C`: “inactive”.
With `C[C@@H]1CN([C@@H](C)CO)C(=O)c2cccc(NC(=O)Nc3ccc4c(c3)OCO4)c2O[C@H]1CN(C)Cc1ccc(Oc2ccccc2)cc1`, the cytotoxicity call is “inactive”.
The same measure for `O=S(=O)(O)O/N=C(\Cc1ccc(O)cc1)S[C@H]1O[C@H](CO)[C@@H](O)[C@H](O)[C@H]1O`: “inactive”; for `CC(C)NC(=O)Nc1ccc2c(c1)C(=O)N([C@@H](C)CO)C[C@@H](C)[C@@H](CN(C)Cc1ccc(C(F)(F)F)cc1)OCCCC[C@@H](C)O2`: “active”.
With `COc1ccc(S(=O)(=O)N(C)C[C@H]2Oc3c(NC(=O)Nc4cccc5ccccc45)cccc3C(=O)N([C@H](C)CO)C[C@H]2C)cc1`, the cytotoxicity call was “inactive”.
In the case of `CC(C)NC(=O)N(C)C[C@@H]1OCCCC[C@H](C)Oc2ccc(NC(=O)Nc3ccc(C(F)(F)F)cc3)cc2C(=O)N([C@@H](C)CO)C[C@@H]1C`, the cytotoxicity call was “active”.
For the compound `C[C@@H]1CCCCO[C@H](CN(C)C(=O)Nc2ccc(C(F)(F)F)cc2)[C@@H](C)CN([C@@H](C)CO)C(=O)c2cc(NS(=O)(=O)c3ccccc3)ccc2O1`, the cytotoxicity call is “inactive”.
`O=C(C[C@@H]1C=C[C@H](NS(=O)(=O)c2ccccc2F)[C@H](CO)O1)NCCCN1CCOCC1`: the cytotoxicity call was “inactive”.
The value for `C[C@H]1CCCCO[C@H](CN(C)C(=O)CCC(F)(F)F)[C@@H](C)CN([C@@H](C)CO)C(=O)c2cc(NS(=O)(=O)c3ccccc3)ccc2O1` was “inactive”; that for `COc1ccc(S(=O)(=O)N(C)C[C@@H]2OCCCC[C@H](C)Oc3ccc(NC(=O)Nc4ccc(C(F)(F)F)cc4)cc3C(=O)N([C@H](C)CO)C[C@@H]2C)cc1` was “inactive”; that for `C[C@@H]1O[C@@H](O[C@H]2[C@H](O[C@H]3[C@H](O)[C@@H](O[C@@H]4O[C@H](CO)[C@@H](O[C@@H]5O[C@H](CO)[C@H](O)[C@H]5O)[C@H](O)[C@H]4O)[C@H](O[C@H]4CC[C@]5(C)[C@H]6CC[C@]78OC[C@@]9(CCC(C)(C)C[C@@H]97)[C@H](O)C[C@@]8(C)[C@]6(C)CC[C@H]5C4(C)C)O[C@@H]3C(=O)O)O[C@H](CO)[C@H](O)[C@@H]2O)[C@H](O)[C@H](O)[C@H]1O` was “inactive”.
As to `C[C@@H]1CCCCO[C@H](CN(C)C(=O)Nc2cccc3ccccc23)[C@H](C)CN([C@H](C)CO)C(=O)c2cc(NS(=O)(=O)c3ccccc3)ccc2O1`, the cytotoxicity call is “active”.
Regarding `C[C@@H]1CN([C@@H](C)CO)C(=O)c2c(c3ccccc3n2C)-c2ccccc2CO[C@@H]1CN(C)Cc1cccc(C(=O)O)c1`, the cytotoxicity call is “inactive”.
As for `COc1ccc(NC(=O)Nc2ccc3c(c2)C(=O)N([C@@H](C)CO)C[C@@H](C)[C@@H](CN(C)S(=O)(=O)c2ccc(Cl)cc2)OCCCC[C@@H](C)O3)cc1`, the cytotoxicity call was “inactive”.
The same measure for `CN(CC(=O)NCc1ccccn1)S(=O)(=O)c1cc(Br)cnc1N`: “active”; for `CN1CCc2c(c3ccccc3n2Cc2ccccc2)C1`: “active”; for `C[C@@H]1CCCCO[C@H](CN(C)Cc2ccc3c(c2)OCO3)[C@H](C)CN([C@H](C)CO)C(=O)c2cc(NS(=O)(=O)c3ccccc3)ccc2O1`: “inactive”.
The value for `C[C@@H]1CCCCO[C@@H](CN(C)Cc2ccncc2)[C@H](C)CN([C@H](C)CO)C(=O)c2cc(NC(=O)Nc3ccc(C(F)(F)F)cc3)ccc2O1` was “active”; that for `CC(C)C(N)C(=O)OCCOCn1cnc2c(=O)[nH]c(N)nc21.Cl` (stereo not drawn) was “inactive”.
The value for `COc1cccc(C#Cc2ccc([C@@H]3[C@@H](CO)N4C(=O)CN(S(=O)(=O)c5ccccc5C)C[C@H]34)cc2)c1` was “inactive”.
Consider `C[C@@H]1CN([C@H](C)CO)C(=O)c2cccc(NC(=O)c3nc4ccccc4s3)c2O[C@H]1CN(C)Cc1ccc(C(F)(F)F)cc1`, for which the cytotoxicity call is “inactive”.
The same measure for `C[C@H](CO)N1C[C@H](C)[C@@H](CN(C)S(=O)(=O)c2ccc(F)cc2)OCCCC[C@H](C)Oc2ccc(NC(=O)Nc3ccc(F)cc3)cc2C1=O`: “inactive”; for `CC(C)NC(=O)Nc1ccc2c(c1)C(=O)N([C@H](C)CO)C[C@@H](C)[C@@H](CN(C)CC1CCCCC1)OCCCC[C@@H](C)O2`: “inactive”; for `C[C@H](CO)N1C[C@H](C)[C@H](CN(C)C(=O)Nc2ccc(C(F)(F)F)cc2)Oc2c(NC(=O)c3nc4ccccc4s3)cccc2C1=O`: “inactive”.
The same measure for `CC(=O)OCCn1c(=O)[nH]c(=O)c2nsnc21`: “inactive”; for `C[C@H]1CN([C@@H](C)CO)C(=O)Cc2cc(NC(=O)Cc3cn(C)c4ccccc34)ccc2O[C@H]1CN(C)C(=O)Nc1ccc(C(F)(F)F)cc1`: “inactive”.
The same measure for `COc1ccc([C@@H](O)[C@@H](CCO)OC)cc1O`: “inactive”.
Take `O=C(C[C@H]1CC[C@H](NC(=O)c2ccc(F)cc2)[C@H](CO)O1)NCc1ccncn1`: the cytotoxicity call is “inactive”.
The value for `C[C@H]1CN([C@@H](C)CO)C(=O)c2cc(C#Cc3ccccc3F)cnc2O[C@H]1CN(C)C(=O)C1CCOCC1` was “inactive”; that for `COc1cc(Nc2ncc3c(n2)-c2ccc(Cl)cc2C(c2c(F)cccc2OC)=NC3)ccc1C(=O)O` was “active”; that for `COc1ccc2c3c([nH]c2c1)[C@@H](CO)N(C[C@]13CCN(CC1)Cc1ccccc1)S(=O)(=O)c1cn(cn1)C` was “inactive”.
Regarding `COc1ccc(CN(C)C[C@@H]2OCCCC[C@@H](C)Oc3ccc(NC(=O)CCCCCC(=O)Nc4ccccc4N)cc3C(=O)N([C@H](C)CO)C[C@@H]2C)cc1`, the cytotoxicity call is “inactive”.
Take `C[C@@H]1CN([C@@H](C)CO)C(=O)c2cc(NC(=O)CCC(F)(F)F)ccc2O[C@@H](C)CCCCO[C@@H]1CN(C)S(=O)(=O)c1ccc(Cl)cc1`: the cytotoxicity call was “inactive”.
The value for `C[C@H](CO)N1C[C@H](C)[C@@H](CN(C)Cc2ccc(Oc3ccccc3)cc2)Oc2ccc(NS(=O)(=O)c3ccc(F)cc3)cc2CC1=O` was “inactive”; that for `C[C@H]1CN([C@@H](C)CO)C(=O)c2cc(NC(=O)Cn3cnnn3)ccc2O[C@H]1CN(C)Cc1ccc(Oc2ccccc2)cc1` was “inactive”.
The same measure for `COc1ccc(NC(=O)N(C)C[C@H]2Oc3ccc(NC(=O)Cn4cnnn4)cc3CC(=O)N([C@H](C)CO)C[C@H]2C)cc1`: “inactive”; for `CCCN(C)C[C@@H]1OCCCC[C@@H](C)Oc2ccc(NC(=O)Nc3ccc(F)cc3)cc2C(=O)N([C@H](C)CO)C[C@H]1C`: “inactive”; for `CC(C)CC#Cc1ccc2c(c1)O[C@H](CN(C)C(=O)NC1CCCC1)[C@H](C)CN([C@H](C)CO)S2(=O)=O`: “inactive”.
For `Cc1noc(C)c1NC(=O)N(C)C[C@@H]1Oc2c(NS(=O)(=O)c3cn(C)cn3)cccc2C(=O)N([C@H](C)CO)C[C@@H]1C`, the cytotoxicity call was “inactive”.
Consider `C[C@H]1CN([C@@H](C)CO)C(=O)c2cc(NC(=O)Cc3cn(C)c4ccccc34)ccc2O[C@H]1CN(C)Cc1ccc(-c2ccccc2)cc1`, for which the cytotoxicity call is “inactive”.
The value for `Nc1ncnc2c([C@@H]3N[C@H](CO)[C@@H](O)[C@H]3O)c[nH]c12` was “inactive”.
Take `C[C@@H]1CN([C@@H](C)CO)C(=O)c2c(c3ccccc3n2C)-c2ccccc2CO[C@H]1CN(C)S(C)(=O)=O`: the cytotoxicity call is “inactive”.
With `CN1CCN(C(=O)C[C@@H]2C=C[C@H](NC(=O)Cc3ccccn3)[C@@H](CO)O2)CC1`, the cytotoxicity call was “inactive”.
The value for `COc1ccc(S(=O)(=O)Nc2ccc3c(c2)C(=O)N([C@@H](C)CO)C[C@H](C)[C@@H](CN(C)Cc2ccc4c(c2)OCO4)OCCCC[C@@H](C)O3)cc1` was “inactive”; that for `C[C@H](CO)N1C[C@H](C)[C@H](CN(C)S(=O)(=O)c2ccc(Cl)cc2)OCCCC[C@H](C)Oc2ccc(NC(=O)Nc3ccc(C(F)(F)F)cc3)cc2C1=O` was “active”.
The same measure for `C[C@@H]1CN([C@H](C)CO)C(=O)c2cc(NS(=O)(=O)c3ccc(F)cc3)ccc2O[C@@H]1CN(C)Cc1ccc(Cl)c(Cl)c1`: “inactive”; for `C[C@@H]1CN([C@H](C)CO)C(=O)Cc2cc(NS(=O)(=O)c3ccc(Cl)cc3)ccc2O[C@H]1CN(C)Cc1ccc(Oc2ccccc2)cc1`: “active”.
Take `O=C(O)Cn1nnc(-c2ccccc2)n1`: the cytotoxicity call is “inactive”.
The same measure for `CN1C(=O)c2cc(NC(=O)Cc3cccs3)ccc2OC[C@H]2O[C@@H](CC(=O)NCCc3ccncc3)CC[C@H]21`: “inactive”; for `COc1cccc(S(=O)(=O)N(C)C[C@@H]2Oc3cc(C4=CCCC4)ccc3S(=O)(=O)N([C@@H](C)CO)C[C@H]2C)c1`: “inactive”; for `CCNC(=O)C[C@@H]1CC[C@H]2[C@@H](COc3ccc(NS(=O)(=O)c4ccccc4C)cc3C(=O)N2C)O1`: “inactive”.
The value for `COc1cc2c(cc1OC)C(=O)C(CC1CCN(Cc3ccccc3)CC1)C2.Cl` (stereo not drawn) was “inactive”; that for `C[C@@H]1CN([C@@H](C)CO)C(=O)c2cccc(NC(=O)C3CC3)c2O[C@H]1CN(C)Cc1ccc(Oc2ccccc2)cc1` was “inactive”.
The same measure for `C[C@H](CO)N1C[C@H](C)[C@H](CN(C)Cc2ccc(C(=O)Nc3ccccc3N)cc2)Oc2c(NS(=O)(=O)c3ccc(Cl)cc3)cccc2C1=O`: “active”; for `CCCNC(=O)c1cc2c(c(-c3cccc(-c4cccc(F)c4)c3)n1)[C@H](CCO)N([S@@](=O)C(C)(C)C)C2`: “inactive”; for `COCC#Cc1cnc2c(c1)C(=O)N([C@@H](C)CO)C[C@H](C)[C@@H](CN(C)S(=O)(=O)c1cn(C)cn1)O2`: “active”.
For `C[C@@H]1CN([C@@H](C)CO)C(=O)c2cccc(NS(=O)(=O)c3cn(C)cn3)c2O[C@@H]1CN(C)S(C)(=O)=O`, the cytotoxicity call was “inactive”.
For `C[C@@H]1CN([C@H](C)CO)C(=O)Cc2cc(NS(=O)(=O)c3ccccc3)ccc2O[C@@H]1CN(C)Cc1ccc(Cl)c(Cl)c1`, the cytotoxicity call is “active”.
With `C[C@H](O)C#Cc1ccc2c(c1)O[C@H](CN(C)C)[C@@H](C)CN([C@@H](C)CO)S2(=O)=O`, the cytotoxicity call was “inactive”.
The value for `COc1ccc(S(=O)(=O)N(C)C[C@H]2Oc3ccc(NS(=O)(=O)c4ccccc4)cc3CC(=O)N([C@H](C)CO)C[C@@H]2C)cc1` was “inactive”.
On to `C[C@@H]1CCCCO[C@H](CN(C)S(=O)(=O)c2ccc(Cl)cc2)[C@H](C)CN([C@H](C)CO)C(=O)c2cc(NC(=O)C3CCCCC3)ccc2O1`, for which the cytotoxicity call is “active”.
In the case of `N[C@@H](CC(=O)Nc1ccc(Cl)cc1)C(=O)O`, the cytotoxicity call is “inactive”.
With `C[C@@H]1CN([C@@H](C)CO)C(=O)Cc2cc(NS(C)(=O)=O)ccc2O[C@H]1CN(C)S(=O)(=O)c1cn(C)cn1`, the cytotoxicity call was “inactive”.
With `C[C@@H]1CCCCO[C@@H](CN(C)S(=O)(=O)c2ccc(Cl)cc2)[C@H](C)CN([C@H](C)CO)C(=O)c2cc(NC(=O)Nc3ccc(C(F)(F)F)cc3)ccc2O1`, the cytotoxicity call is “inactive”.
The value for `COc1ccc(CN(C)C[C@@H]2OCCCC[C@@H](C)Oc3ccc(NC(=O)Nc4cccc5ccccc45)cc3C(=O)N([C@H](C)CO)C[C@@H]2C)cc1` was “inactive”.
The value for `C[C@@H]1CN([C@H](C)CO)C(=O)c2cccc(NC(=O)c3ccc(-c4nccs4)cc3)c2O[C@H]1CN(C)Cc1ccc(C(=O)Nc2ccccc2N)cc1` was “inactive”; that for `C[C@@H]1CN([C@H](C)CO)C(=O)Cc2cc(NC(=O)Nc3ccc(C(F)(F)F)cc3)ccc2O[C@@H]1CN(C)CC1CCCCC1` was “active”.
